# Pf Dd2 inh – inhibitors of Plasmodium falciparum Dd2 growth. 2.3% of 94,000 active. P. falciparum Dd2 growth, SYBR Green, 72 h; stronger effect = lower value. activity change, % at 10 µM; in the data active means activity change below about -80%; inconclusive means no clear call, values can overlap the other calls
# C diff growth – inhibitors of Clostridium difficile growth. Clostridium difficile clinical isolate growth, OD600, 24 h; stronger effect = lower value. growth activity, negative = inhibition, % at 16 µg/mL (by protocol). 0.25% of 86,000 active. AID 1259249;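 active means mean growth activity at or below -80% and every replicate also at or below -80%; inconclusive means mean at or below -80% but some replicate above -80%; inactive means mean growth activity above -80%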;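 further: 0% = DMSO wells and -100% = levofloxacin 16 µg/mL wells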
# T cruzi growth-1 – inhibitors of T. cruzi proliferation; AID 624255; 5.9% of 77,000 active; T. cruzi beta-gal in NIH3T3, GalScreen luminescence, 90 h; inhibition, % at 8.34 µM;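 active means mean inhibition above about 93%, with at least 55% of replicates each passing it, limit read from the data, passing the limit was not always enough; inconclusive means only one of those two conditions holds; inactive means neither condition holds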
# T cruzi growth-2 – Trypanosoma cruzi proliferation inhibition. shares compounds with T cruzi growth-1. T. cruzi beta-gal in NIH3T3, GalScreen luminescence, 90 h. inhibition, % at 8.35 µM. 72% of 5,600 active. AID 651739;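 active means mean replicate inhibition above about 95% and at least 55% of replicates individually reaching it, limit read from the data; inconclusive means only one of the two criteria is met; inactive means neither criterion is met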
# T cruzi growth-3 – blocks T. cruzi growth in NIH3T3 host cells; shares compounds with T cruzi growth-1; T. cruzi beta-gal in NIH3T3, GalScreen luminescence, 90 h; inhibition, % at 2.09 µM; 21% of 5,600 active; AID 651740;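 active means mean inhibition above about 95%, with at least 55% of replicates also reaching it, limit read from the data; inconclusive means meets just one of the two conditions; inactive means meets neither condition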;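 further: plate controls were neutral control median for no effect and positive control median for full effect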
# NIH3T3 tox – kills mouse NIH/3T3 fibroblasts; shares compounds with T cruzi growth-1; NIH/3T3 viability, CellTiter-Glo ATP luminescence, 90 h; cytotoxicity (signal decrease), % at 8.35 µM; 14% of 5,600 active; AID 651742;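 active means mean signal decrease across replicates above about 35% based on untreated-well scatter, with enough replicates individually passing, limit read from the data; inconclusive means no rule stated though some were filed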;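 further: 0% = median of neutral control wells and 100% = median of positive control wells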
# NIH3T3 tox 2 – kills mouse NIH/3T3 fibroblasts; shares compounds with T cruzi growth-1; NIH/3T3 viability, CellTiter-Glo ATP luminescence, 90 h; inhibition, % at 24.9 µM; 56% of 5,600 active;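 active means mean loss of cell viability signal at or above a set limit, and enough replicates individually reaching it; inconclusive means meets only the mean limit or only the replicate share; inactive means meets neither condition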;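 further: 0% = median of neutral control wells and 100% = median of positive control wells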
# Active calls of the source: *; ? = inconclusive; / = no result shown. Compounds with a hit are over-represented: about 6.7% of the library has one in this group of screens.
SMILES,Pf Dd2 inh,C diff growth,T cruzi growth-1,T cruzi growth-2,T cruzi growth-3,NIH3T3 tox,NIH3T3 tox 2
C[C@@H]1CN([C@H](C)CO)C(=O)c2cc(/C=C/c3ccccc3)cnc2O[C@@H]1CN(C)C(=O)C1CCCCC1,-71,-8,30,/,/,/,/
CCCN(C)C[C@@H]1Oc2ncc(C#Cc3cccc(OC)c3)cc2C(=O)N([C@H](C)CO)C[C@@H]1C,-45,28,/,/,/,/,/
CC(C)CC#Cc1ccc2c(c1)O[C@@H](CN(C)Cc1ccc(F)cc1)[C@H](C)CN([C@H](C)CO)S2(=O)=O,-46,16,49,/,/,/,/
C[C@@H]1CN([C@H](C)CO)S(=O)(=O)c2ccc(C#CC3CC3)cc2O[C@H]1CN(C)C(=O)c1cccc(F)c1,-46,23,/,/,/,/,/
C[C@@H]1CN([C@@H](C)CO)C(=O)c2cc(C#CCN(C)C)cnc2O[C@H]1CN(C)C(=O)CN1CCOCC1,32,1,-23,/,/,/,/
O=C(c1ccccn1)N1CC[C@@H]2[C@@H](CO)Nc3ccc(C#Cc4cccnc4)cc3[C@@H]21,18,-10,31,/,/,/,/
C[C@@H]1CCCCO[C@@H](CN(C)C(=O)Nc2cccc3ccccc23)[C@@H](C)CN([C@@H](C)CO)C(=O)c2cc(NS(=O)(=O)c3ccc(Cl)cc3)ccc2O1,-77,-3,99*,103*,93,-3,4
COc1ccc(S(=O)(=O)N(C)C[C@H]2OCCCC[C@H](C)Oc3ccc(NC(=O)NC4CCCCC4)cc3C(=O)N([C@H](C)CO)C[C@H]2C)cc1,-86*,6,95,/,/,/,/
C[C@H]1CN([C@@H](C)CO)C(=O)c2cccc(NS(=O)(=O)c3cccs3)c2O[C@@H]1CN(C)CC1CCCCC1,15,3,20,/,/,/,/
Cc1ccc(-c2ccc3c(c2)O[C@@H](CN(C)C(=O)Nc2ccc(C(F)(F)F)cc2)[C@H](C)CN([C@@H](C)CO)S3(=O)=O)cc1,-32,2,77,/,/,/,/
Cc1ccc(S(=O)(=O)N(C)C[C@@H]2OCCCC[C@H](C)Oc3ccc(NS(=O)(=O)c4cccs4)cc3C(=O)N([C@H](C)CO)C[C@@H]2C)cc1,-68,/,119*,96*,42,-25,-7
CN1c2ccc(C#Cc3cccnc3)cc2[C@H]2[C@H](CCN2C(=O)Nc2cc(F)ccc2F)[C@@H]1CO,-64,6,51,/,/,/,/
CCNC(=O)c1cc2c(c(-c3cccc(-c4ccncc4)c3)n1)[C@H](CCO)N(S(=O)(=O)CC)C2,-7,3,/,/,/,/,/
COc1ccc(NC(=O)Nc2ccc3c(c2)C(=O)N([C@@H](C)CO)C[C@H](C)[C@H](CN(C)C(=O)Nc2ccc(OC)cc2)OCCCC[C@@H](C)O3)cc1,-71,-1,/,/,/,/,/
C[C@H]1CN([C@@H](C)CO)C(=O)c2cc(-c3ccncc3)cnc2O[C@@H]1CN(C)Cc1ccc(Oc2ccccc2)cc1,-71,-12,98*,105*,78,33,104*
C[C@@H]1CN([C@@H](C)CO)C(=O)c2cc(N(C)C)ccc2O[C@@H](C)CCCCO[C@H]1CN(C)Cc1ccc(C(F)(F)F)cc1,-48,28,119*,110*,108*,4,87*
C[C@H](CO)N1C[C@H](C)[C@@H](CN(C)CC2CC2)OCCCC[C@H](C)Oc2ccc(NC(=O)c3ccccc3)cc2C1=O,-35,-1,66,/,/,/,/
COc1cccc(NC(=O)N(C)C[C@@H]2Oc3ncc(C#Cc4ccc(F)cc4)cc3C(=O)N([C@H](C)CO)C[C@@H]2C)c1,-28,3,104*,98*,34,26,81*
C[C@@H]1CN([C@@H](C)CO)C(=O)c2cc(NS(=O)(=O)c3cn(C)cn3)ccc2O[C@@H](C)CCCCO[C@@H]1CN(C)C,57,11,22,/,/,/,/
Cc1noc(C)c1S(=O)(=O)N(C)C[C@H]1Oc2ccc(NS(=O)(=O)c3cn(C)cn3)cc2CC(=O)N([C@@H](C)CO)C[C@H]1C,8,-3,13,/,/,/,/
COc1ccccc1S(=O)(=O)N[C@@H]1C=C[C@@H](CC(=O)N2CCN(C)CC2)O[C@@H]1CO,21,-2,-86,/,/,/,/
CCCC#Cc1ccc([C@H]2[C@H]3CN(Cc4cccnc4)CCCCN3[C@H]2CO)cc1,-34,1,75,/,/,/,/
COc1cccc(S(=O)(=O)N(C)C[C@H]2Oc3ncc(-c4cccc(C(=O)N(C)C)c4)cc3C(=O)N([C@H](C)CO)C[C@H]2C)c1,20,-4,-16,/,/,/,/
C[C@H](CO)N1C[C@H](C)[C@@H](CN(C)Cc2cccnc2)Oc2cc(-c3cncnc3)ccc2S1(=O)=O,7,6,36,/,/,/,/
C[C@@H]1CCCCO[C@@H](CN(C)C(=O)Nc2ccccc2)[C@H](C)CN([C@@H](C)CO)C(=O)c2cc(NC(=O)Nc3cccc4ccccc34)ccc2O1,-23,/,39,/,/,/,/
SMILES,Pf Dd2 inh,C diff growth,T cruzi growth-1,T cruzi growth-2,T cruzi growth-3,NIH3T3 tox,NIH3T3 tox 2
CCS(=O)(=O)N1CC2(CN(Cc3ccccc3OC)[C@H](CO)c3c2c2ccc(OC)cc2n3C)C1,-69,2,/,/,/,/,/
COc1ccc(CN(C)C[C@H]2Oc3ccc(NC(=O)Nc4ccc5c(c4)OCO5)cc3CC(=O)N([C@@H](C)CO)C[C@@H]2C)cc1,-29,4,1,/,/,/,/
C[C@@H]1CN([C@H](C)CO)C(=O)c2cc(NC(=O)Nc3ccccc3)ccc2O[C@H]1CN(C)Cc1ccc(C(F)(F)F)cc1,-22,-1,16,/,/,/,/
O=C(Nc1ccc(F)cc1)N1CCCCN2[C@H](CO)[C@H](c3ccc(-c4ccncc4)cc3)[C@H]2C1,-22,7,87,/,/,/,/
C[C@@H]1CCCCO[C@H](CN(C)C(=O)C2CCCCC2)[C@@H](C)CN([C@H](C)CO)C(=O)c2cc(NS(=O)(=O)c3ccc(F)cc3)ccc2O1,-68,-7,69,/,/,/,/
C[C@@H]1CCCCO[C@@H](CN(C)Cc2ccc(C(=O)O)cc2)[C@H](C)CN([C@@H](C)CO)C(=O)c2cc(N(C)C)ccc2O1,24,1,29,/,/,/,/
C[C@H](CO)N1C[C@H](C)[C@@H](CN(C)Cc2ccc(Oc3ccccc3)cc2)Oc2ccc(NC(=O)Nc3cccc4ccccc34)cc2CC1=O,-71,15,94,/,/,/,/
O=C(c1cnccn1)N1CC(=O)N2[C@@H](CO)[C@H](c3ccc(C#CC4CCCCC4)cc3)[C@@H]2C1,-13,5,/,/,/,/,/
C[C@H]1CN([C@@H](C)CO)C(=O)c2cc(C#CC3CCCCC3)cnc2O[C@@H]1CN(C)S(C)(=O)=O,-12,-13,40,/,/,/,/
O=S(=O)(c1cccc(F)c1)N1CC[C@@H]2[C@@H](CO)Nc3ccc(C#Cc4ccccc4F)cc3[C@@H]21,-42,1,?,104*,112*,3,7
COc1ccc(NC(=O)Nc2ccc3c(c2)C(=O)N([C@@H](C)CO)C[C@@H](C)[C@H](CN(C)C(=O)Nc2ccc(F)cc2)OCCCC[C@H](C)O3)cc1,-4,-2,/,/,/,/,/
C[C@@H]1CN([C@@H](C)CO)C(=O)c2cc(C#CCc3ccccc3)cnc2O[C@H]1CN(C)C(=O)C1CCCCC1,-82*,15,114*,105*,36,-28,106*
